Experimental data from the supplement of paper PMC7411054.
Where a name gives a salt, the structure may show the parent alone.

Assays:
Assay in all cases: phenotypically active (imaging signature differs from DMSO and reproducible) at any of 0.3-9 uM (binary (1 = active, 0 = inactive)); higher = active
Details in all cases: treatment time: 24 h
A549-ACTB-RAB5A = system: A549-ACTB-RAB5A
Procedure, shortened: (§1)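 Phenotypic activity depended on meeting both a deviation and a reproducibility criterion. The fifteen gene-edited A549, HepG2 and WPMY1 reporter lines were treated at 0.3, 1, 3 or 9 µM for 24 h, four wells each, then imaged live with features normalised to solvent control wells. Deviation required ≥3 of 4 wells past the 95th percentile of control Euclidean distances, and reproducibility a median replicate Pearson correlation above the 95th percentile of non-replicates.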

A549-CANX-COX4 = system: A549-CANX-COX4
Procedure, shortened: as §1

A549-GM130-SQSTM1 = system: A549-GM130-SQSTM1
Procedure, shortened: as §1

A549-TP53BP1-CLTA = system: A549-TP53BP1-CLTA
Procedure, shortened: as §1

A549-TUBA1B-RELA = system: A549-TUBA1B-RELA
Procedure, shortened: as §1

HepG2-ACTB-RAB5A = system: HepG2-ACTB-RAB5A
Procedure, shortened: as §1

HepG2-CANX-COX4 = system: HepG2-CANX-COX4
Procedure, shortened: as §1

HepG2-GM130-SQSTM1 = system: HepG2-GM130-SQSTM1
Procedure, shortened: as §1

HepG2-TP53BP1-CLTA = system: HepG2-TP53BP1-CLTA
Procedure, shortened: as §1

HepG2-TUBA1B-RELA = system: HepG2-TUBA1B-RELA
Procedure, shortened: as §1

WPMY1-ACTB-RAB5A = system: WPMY1-ACTB-RAB5A
Procedure, shortened: as §1

WPMY1-CANX-COX4 = system: WPMY1-CANX-COX4
Procedure, shortened: as §1

WPMY1-GM130-SQSTM1 = system: WPMY1-GM130-SQSTM1
Procedure, shortened: as §1

WPMY1-TP53BP1-CLTA = system: WPMY1-TP53BP1-CLTA
Procedure, shortened: as §1

WPMY1-TUBA1B-RELA = system: WPMY1-TUBA1B-RELA
Procedure, shortened: as §1

Measured: phenotypically active

CC[N+](CC)(CC)CCC(O)(c1ccccc1)C1CCCCC1 (stereo not given) [tridihexethyl]
inactive: A549-ACTB-RAB5A 0 | A549-CANX-COX4 0 | A549-GM130-SQSTM1 0 | A549-TP53BP1-CLTA 0 | A549-TUBA1B-RELA 0 | HepG2-ACTB-RAB5A 0 | HepG2-CANX-COX4 0 | HepG2-GM130-SQSTM1 0 | HepG2-TP53BP1-CLTA 0 | HepG2-TUBA1B-RELA 0 | WPMY1-ACTB-RAB5A 0 | WPMY1-CANX-COX4 0 | WPMY1-GM130-SQSTM1 0 | WPMY1-TP53BP1-CLTA 0 | WPMY1-TUBA1B-RELA 0

COCC(=O)N[C@@H](Cc1ccc(-c2cc(Cl)cc(Cl)c2)cc1)[C@H](O)[C@@H](O)C(=O)O
inactive: A549-ACTB-RAB5A 0 | A549-CANX-COX4 0 | A549-GM130-SQSTM1 0 | A549-TP53BP1-CLTA 0 | A549-TUBA1B-RELA 0 | HepG2-ACTB-RAB5A 0 | HepG2-CANX-COX4 0 | HepG2-GM130-SQSTM1 0 | HepG2-TP53BP1-CLTA 0 | HepG2-TUBA1B-RELA 0 | WPMY1-ACTB-RAB5A 0 | WPMY1-CANX-COX4 0 | WPMY1-GM130-SQSTM1 0 | WPMY1-TP53BP1-CLTA 0 | WPMY1-TUBA1B-RELA 0

O=C(O)c1cccc(C(=O)O)n1 [2,6-Pyridinedicarboxylic Acid]
inactive: A549-ACTB-RAB5A 0 | A549-CANX-COX4 0 | A549-GM130-SQSTM1 0 | A549-TP53BP1-CLTA 0 | A549-TUBA1B-RELA 0 | HepG2-ACTB-RAB5A 0 | HepG2-CANX-COX4 0 | HepG2-GM130-SQSTM1 0 | HepG2-TP53BP1-CLTA 0 | HepG2-TUBA1B-RELA 0 | WPMY1-ACTB-RAB5A 0 | WPMY1-CANX-COX4 0 | WPMY1-GM130-SQSTM1 0 | WPMY1-TP53BP1-CLTA 0 | WPMY1-TUBA1B-RELA 0

CC1=C(CC(=O)O)c2cc(F)ccc2/C1=C\c1ccc(S(C)=O)cc1 (stereo not given) [sulindac]
inactive: A549-ACTB-RAB5A 0 | A549-CANX-COX4 0 | A549-GM130-SQSTM1 0 | A549-TP53BP1-CLTA 0 | A549-TUBA1B-RELA 0 | HepG2-ACTB-RAB5A 0 | HepG2-CANX-COX4 0 | HepG2-GM130-SQSTM1 0 | HepG2-TP53BP1-CLTA 0 | HepG2-TUBA1B-RELA 0 | WPMY1-ACTB-RAB5A 0 | WPMY1-CANX-COX4 0 | WPMY1-GM130-SQSTM1 0 | WPMY1-TP53BP1-CLTA 0 | WPMY1-TUBA1B-RELA 0

CCCCCC1CC1CC1CC1CCCCCCCC(=O)O (stereo not given)
inactive: A549-ACTB-RAB5A 0 | A549-CANX-COX4 0 | A549-GM130-SQSTM1 0 | A549-TP53BP1-CLTA 0 | A549-TUBA1B-RELA 0 | HepG2-ACTB-RAB5A 0 | HepG2-CANX-COX4 0 | HepG2-GM130-SQSTM1 0 | HepG2-TP53BP1-CLTA 0 | HepG2-TUBA1B-RELA 0 | WPMY1-ACTB-RAB5A 0 | WPMY1-CANX-COX4 0 | WPMY1-GM130-SQSTM1 0 | WPMY1-TP53BP1-CLTA 0 | WPMY1-TUBA1B-RELA 0

COC(=O)C(Cc1ccc(OCCn2c(=O)sc3cc(C(=O)c4ccccc4)ccc32)cc1)C(=O)OC
inactive: A549-ACTB-RAB5A 0 | A549-CANX-COX4 0 | A549-GM130-SQSTM1 0 | A549-TP53BP1-CLTA 0 | A549-TUBA1B-RELA 0 | HepG2-ACTB-RAB5A 0 | HepG2-CANX-COX4 0 | HepG2-GM130-SQSTM1 0 | HepG2-TP53BP1-CLTA 0 | HepG2-TUBA1B-RELA 0 | WPMY1-ACTB-RAB5A 0 | WPMY1-CANX-COX4 0 | WPMY1-GM130-SQSTM1 0 | WPMY1-TP53BP1-CLTA 0 | WPMY1-TUBA1B-RELA 0

CN(C)CCCSc1ccccc1NC(=O)/C=C/c1ccccc1 [Cinanserin hydrochloride]
inactive: A549-ACTB-RAB5A 0 | A549-CANX-COX4 0 | A549-GM130-SQSTM1 0 | A549-TP53BP1-CLTA 0 | A549-TUBA1B-RELA 0 | HepG2-ACTB-RAB5A 0 | HepG2-CANX-COX4 0 | HepG2-GM130-SQSTM1 0 | HepG2-TP53BP1-CLTA 0 | HepG2-TUBA1B-RELA 0 | WPMY1-ACTB-RAB5A 0 | WPMY1-CANX-COX4 0 | WPMY1-GM130-SQSTM1 0 | WPMY1-TP53BP1-CLTA 0 | WPMY1-TUBA1B-RELA 0

CC(=O)N[C@@H](CC(=O)O)C(=O)N[C@@H](CCC(=O)O)C(=O)O [Spaglumic acid]
inactive: A549-ACTB-RAB5A 0 | A549-CANX-COX4 0 | A549-GM130-SQSTM1 0 | A549-TP53BP1-CLTA 0 | A549-TUBA1B-RELA 0 | HepG2-ACTB-RAB5A 0 | HepG2-CANX-COX4 0 | HepG2-GM130-SQSTM1 0 | HepG2-TP53BP1-CLTA 0 | HepG2-TUBA1B-RELA 0 | WPMY1-ACTB-RAB5A 0 | WPMY1-CANX-COX4 0 | WPMY1-GM130-SQSTM1 0 | WPMY1-TP53BP1-CLTA 0 | WPMY1-TUBA1B-RELA 0

CC(C)NCC(O)c1ccc(O)c(O)c1 (stereo not given) [Isoproterenol hydrochloride]
inactive: A549-ACTB-RAB5A 0 | A549-CANX-COX4 0 | A549-GM130-SQSTM1 0 | A549-TP53BP1-CLTA 0 | A549-TUBA1B-RELA 0 | HepG2-ACTB-RAB5A 0 | HepG2-CANX-COX4 0 | HepG2-GM130-SQSTM1 0 | HepG2-TP53BP1-CLTA 0 | HepG2-TUBA1B-RELA 0 | WPMY1-ACTB-RAB5A 0 | WPMY1-CANX-COX4 0 | WPMY1-GM130-SQSTM1 0 | WPMY1-TP53BP1-CLTA 0 | WPMY1-TUBA1B-RELA 0

C=C(C)[C@@H]1CC[C@]2(CO)CC[C@]3(C)[C@H](CC[C@@H]4[C@@]5(C)CC[C@H](O)C(C)(C)[C@@H]5CC[C@]43C)[C@@H]12 [Betulin]
inactive: A549-ACTB-RAB5A 0 | A549-CANX-COX4 0 | A549-GM130-SQSTM1 0 | A549-TP53BP1-CLTA 0 | A549-TUBA1B-RELA 0 | HepG2-ACTB-RAB5A 0 | HepG2-CANX-COX4 0 | HepG2-GM130-SQSTM1 0 | HepG2-TP53BP1-CLTA 0 | HepG2-TUBA1B-RELA 0 | WPMY1-ACTB-RAB5A 0 | WPMY1-CANX-COX4 0 | WPMY1-GM130-SQSTM1 0 | WPMY1-TP53BP1-CLTA 0 | WPMY1-TUBA1B-RELA 0

Cc1c(F)cc(C(=O)NC2CC2)cc1-c1ccc(C(=O)NCC(C)(C)C)cn1 [losmapimod]
inactive: A549-ACTB-RAB5A 0 | A549-CANX-COX4 0 | A549-GM130-SQSTM1 0 | A549-TP53BP1-CLTA 0 | A549-TUBA1B-RELA 0 | HepG2-ACTB-RAB5A 0 | HepG2-CANX-COX4 0 | HepG2-GM130-SQSTM1 0 | HepG2-TP53BP1-CLTA 0 | HepG2-TUBA1B-RELA 0 | WPMY1-ACTB-RAB5A 0 | WPMY1-CANX-COX4 0 | WPMY1-GM130-SQSTM1 0 | WPMY1-TP53BP1-CLTA 0 | WPMY1-TUBA1B-RELA 0
